Assay [1] concerns Wnt5a (protein binding on small-molecule microarray). Kind of assay: Wnt5a binders on small-molecule microarray, primary screen, biophysical, 635/667 nm fluorescence (AID 1142).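 Also: fluorescence read at 667 nm with signal to noise per printed feature.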 The note with it: 635 nm fluorescence, higher = more signal.
Assay [2] in a line: cell viability in Huh7 cells, primary screen, cytotoxicity control for HCV replication inhibitor project, CellTiter-Glo luminescence, basal, 48 h (AID 1143).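 Also: Huh7 hepatoma cells carrying a hepatitis C replication reporter with no stimulus; test concentration not given here.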 The following applies: Huh7 HCV replicon, higher = more signal, called active from +8 up or from −8 down. Background: In ATP-based viability assays light output follows the ATP content of the culture.
A short description of assay [3]: CREB reporter modulators without forskolin, primary screen, cell-based, PC12, CRE-LacZ reporter, unstimulated (AID 1145). The following applies: no forskolin, luminescence, 4.5 h, higher = more signal, called active from +8 up or from −8 down.
Assay [4] is described as follows: CREB reporter modulators under forskolin, primary screen, cell-based, PC12, CRE-LacZ reporter, forskolin-stimulated (AID 1146).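 Also: PC12 cells with 6xCRE LacZ reporter stimulated by forskolin 10 µM; beta-galactosidase reporter signal reflecting CREB driven transcription.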 The note with it: luminescence, 4.5 h, higher = more signal, called active from +8 up or from −8 down.
The target of assay [5] is Streptavidin (Streptomyces avidinii) (UniProt P22629). Kind of assay: streptavidin binders on small-molecule microarray, primary screen, artefact control for SMM compound annotation, biophysical, 635/667 nm fluorescence (AID 1147).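 Also: signal reflects streptavidin binding to arrayed compounds as a control protein.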 The note with it: streptavidin binding, higher = more signal.
Sequence of Streptavidin (Streptomyces avidinii) (P22629 whole entry, looked up): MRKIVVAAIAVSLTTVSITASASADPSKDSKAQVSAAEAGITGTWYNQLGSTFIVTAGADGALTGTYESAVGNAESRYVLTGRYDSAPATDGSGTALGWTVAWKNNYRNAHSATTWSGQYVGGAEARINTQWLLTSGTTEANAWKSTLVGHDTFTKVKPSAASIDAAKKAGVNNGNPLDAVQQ
Assay [6] is described as follows: small-molecule binders of probe aInhba, primary screen, biochemical, small-molecule microarray, 635/667 nm fluorescence (AID 1148).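 Also: score merges 667nm spot fluorescence with signal-to-noise for antibody binding to printed compounds.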 The note with it: higher = more signal.
Assay [7] deals with Torsin-1A (Homo sapiens) (UniProt O14656). In words: torsin A binders from cell lysate, primary screen, small-molecule microarray, wild-type, 635/667 nm (AID 1149). The following applies: COS7 hTOR1A-WT lysate, 635 nm fluorescence, higher = more signal.
Sequence of Torsin-1A (Homo sapiens) (O14656 whole entry, looked up): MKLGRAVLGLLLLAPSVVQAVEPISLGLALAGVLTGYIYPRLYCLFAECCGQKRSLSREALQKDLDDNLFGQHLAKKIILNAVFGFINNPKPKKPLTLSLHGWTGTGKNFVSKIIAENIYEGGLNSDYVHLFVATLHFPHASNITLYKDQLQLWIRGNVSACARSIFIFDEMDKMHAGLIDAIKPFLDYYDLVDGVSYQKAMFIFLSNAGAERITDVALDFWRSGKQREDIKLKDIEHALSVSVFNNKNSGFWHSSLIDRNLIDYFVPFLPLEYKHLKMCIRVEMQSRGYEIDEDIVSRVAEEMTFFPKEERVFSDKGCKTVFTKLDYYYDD
Assay [8] shares this target. In words: small-molecule binders of mutant TOR1A in lysate, primary screen, cell lysate, small-molecule microarray, COS7 lysate, 635/667 nm fluorescence (AID 1150).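 Also: score pools 667 nm emission and signal to noise measuring lysate protein binding.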 The following applies: COS7 hTOR1A mutant lysate, 635 nm fluorescence, higher = more signal.
Assay [9] deals with Sonic hedgehog protein (Shh). Kind of assay: small-molecule binders of Shh protein, primary screen, biochemical, small-molecule microarray, 635/667 nm fluorescence (AID 1151).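 Also: Shh protein binding to compounds spotted on small-molecule microarray slides; score combines spot fluorescence intensity with signal-to-noise across triplicate slides.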 The note with it: small-molecule microarray binding, 635 nm fluorescence; higher = more signal.
Assay [10] in a line: E. coli DRC41 culture turbidity changes, primary screen, E. coli filamentation inducer project, strain DRC41, OD650, 48 h (AID 1152).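 Also: E. coli MC1000 strain DRC41 lacking acrAB efflux pump and sulA.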 The following applies: E. coli DRC41 (acrAB sulA), higher = more signal, called active from +8 up or from −8 down.
Assay [11] is described as follows: small-molecule binders of probe aLefty1, primary screen, biochemical, small-molecule microarray, 635/667 nm fluorescence (AID 1153).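 Also: score merges spot fluorescence with signal-to-noise ratio from the scanned slide images.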 The note with it: higher = more signal.
Assay [12] can be described thus: PSAC antagonists in infected red cells, primary screen, cell-based, P. falciparum Indochina, OD700, 1 h (AID 1154). The note with it: P. falciparum Indochina infected RBC osmotic lysis, higher = more signal, called active from +8 up or from −8 down.
Assay [13] is described as follows: PSAC antagonists in infected red cells, primary screen, cell-based, P. falciparum Indochina, OD700, 2 h (AID 1155).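 Also: lysis reports solute entry through the parasite surface anion channel PSAC; channel blockers reduce lysis of infected cells.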 The note with it: P. falciparum Indochina infected erythrocytes, osmotic lysis OD700; higher = more signal, called active from +8 up or from −8 down.
Assay [14] can be described thus: osmotic lysis modulators in infected erythrocytes, primary screen, PSAC antagonist project, cell-based, P. falciparum Indochina, OD700, 3 h (AID 1156). The following applies: higher = more signal, called active from +8 up or from −8 down.
The nature of assay [15]: PSAC antagonists in infected red cells, primary screen, cell-based, P. falciparum Indochina, OD700, 18 h (AID 1157). The note with it: P. falciparum Indochina infected erythrocytes, osmotic lysis OD700, 18 h; higher = more signal, called active from +8 up or from −8 down.
The nature of assay [16]: modulators of S6 phosphorylation in cells, primary screen, cell-based, A549, cytoblot, luminescence, serum-stimulated (AID 1158).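 Also: serum-stimulated A549 lung adenocarcinoma cells; signal is phosphorylated S6 detected by cytoblot immunostaining with HRP secondary.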 The note with it: A549 phospho-S6 cytoblot, 5 h, higher = more signal.
In assay [17] the target is NADPH oxidase 2 (Homo sapiens) (UniProt P04839). In words: NOX2-dependent H2O2 signal modulators, primary screen, NOX inhibitor project, cell-based, HEK293-NOX2, PMA-stimulated, Amplex Red fluorescence (AID 1159). Also: test concentration not given here. The following applies: 45 min, higher = more signal, called active from +8 up or from −8 down.
Sequence of NADPH oxidase 2 (Homo sapiens) (P04839 whole entry, looked up): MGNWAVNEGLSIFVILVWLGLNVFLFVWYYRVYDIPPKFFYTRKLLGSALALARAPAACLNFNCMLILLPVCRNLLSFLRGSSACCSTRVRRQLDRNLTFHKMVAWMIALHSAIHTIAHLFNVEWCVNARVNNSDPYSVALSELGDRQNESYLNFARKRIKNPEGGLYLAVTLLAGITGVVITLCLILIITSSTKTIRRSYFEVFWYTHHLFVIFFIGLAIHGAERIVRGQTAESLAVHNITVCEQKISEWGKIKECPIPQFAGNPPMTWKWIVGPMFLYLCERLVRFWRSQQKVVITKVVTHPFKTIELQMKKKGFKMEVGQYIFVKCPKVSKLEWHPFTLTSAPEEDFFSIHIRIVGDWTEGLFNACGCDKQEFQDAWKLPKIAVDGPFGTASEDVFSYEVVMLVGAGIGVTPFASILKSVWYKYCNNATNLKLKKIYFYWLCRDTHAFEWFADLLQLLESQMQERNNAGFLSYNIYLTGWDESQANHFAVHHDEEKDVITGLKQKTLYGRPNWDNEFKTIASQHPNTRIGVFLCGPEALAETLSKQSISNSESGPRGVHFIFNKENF
Assay [18] deals with NADPH oxidase 4 (Homo sapiens) (UniProt Q9NPH5). In words: NOX4-dependent H2O2 signal modulators, primary screen, NOX inhibitor project, cell-based, HEK293-NOX4, tetracycline-induced, Amplex Red fluorescence (AID 1160). The following applies: 45 min, higher = more signal, called active from +8 up or from −8 down.
Sequence of NADPH oxidase 4 (Homo sapiens) (Q9NPH5 whole entry, looked up): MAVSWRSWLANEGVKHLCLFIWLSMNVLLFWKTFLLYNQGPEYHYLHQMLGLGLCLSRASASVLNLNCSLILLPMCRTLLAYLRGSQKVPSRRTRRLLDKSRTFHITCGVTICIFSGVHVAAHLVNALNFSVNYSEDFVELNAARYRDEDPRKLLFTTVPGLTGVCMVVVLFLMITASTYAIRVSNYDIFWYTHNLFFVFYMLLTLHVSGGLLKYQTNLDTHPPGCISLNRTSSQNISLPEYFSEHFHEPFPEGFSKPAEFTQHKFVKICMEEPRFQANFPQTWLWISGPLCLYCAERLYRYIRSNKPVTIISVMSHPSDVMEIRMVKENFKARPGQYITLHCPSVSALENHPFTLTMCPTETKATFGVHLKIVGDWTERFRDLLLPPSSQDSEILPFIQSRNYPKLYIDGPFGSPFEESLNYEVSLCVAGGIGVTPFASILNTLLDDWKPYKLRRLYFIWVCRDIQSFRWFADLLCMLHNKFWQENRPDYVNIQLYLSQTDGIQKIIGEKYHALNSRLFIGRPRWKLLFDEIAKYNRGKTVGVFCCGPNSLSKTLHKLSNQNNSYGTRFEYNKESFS
The target of assay [19] is NADPH oxidase 5 (Homo sapiens) (UniProt Q96PH1). In words: NOX5-dependent H2O2 signal modulators, primary screen, NOX inhibitor project, cell-based, HEK293-NOX5, Amplex Red fluorescence (AID 1161). The note with it: HEK293-NOX5, ionomycin, 45 min, higher = more signal.
Sequence of NADPH oxidase 5 (Homo sapiens) (Q96PH1 whole entry, looked up): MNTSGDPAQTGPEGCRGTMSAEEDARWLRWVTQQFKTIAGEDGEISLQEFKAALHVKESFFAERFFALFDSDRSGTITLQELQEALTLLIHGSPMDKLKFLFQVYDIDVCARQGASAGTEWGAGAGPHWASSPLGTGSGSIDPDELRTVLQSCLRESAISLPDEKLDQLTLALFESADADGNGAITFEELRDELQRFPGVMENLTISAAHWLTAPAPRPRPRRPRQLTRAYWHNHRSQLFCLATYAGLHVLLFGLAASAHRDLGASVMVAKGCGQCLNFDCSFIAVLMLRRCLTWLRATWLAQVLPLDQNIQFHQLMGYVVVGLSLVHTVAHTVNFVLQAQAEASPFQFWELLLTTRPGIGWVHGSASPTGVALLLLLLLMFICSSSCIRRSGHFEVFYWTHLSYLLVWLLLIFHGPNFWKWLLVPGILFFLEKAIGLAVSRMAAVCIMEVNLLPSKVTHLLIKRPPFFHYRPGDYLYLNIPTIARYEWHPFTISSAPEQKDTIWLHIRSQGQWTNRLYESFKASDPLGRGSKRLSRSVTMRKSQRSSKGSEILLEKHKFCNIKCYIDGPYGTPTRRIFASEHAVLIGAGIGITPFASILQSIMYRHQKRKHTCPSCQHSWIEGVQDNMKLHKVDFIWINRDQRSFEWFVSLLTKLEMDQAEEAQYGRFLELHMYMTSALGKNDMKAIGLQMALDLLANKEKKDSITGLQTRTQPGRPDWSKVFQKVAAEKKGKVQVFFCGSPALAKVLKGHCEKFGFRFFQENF
Assay [20] can be described thus: A549 cell viability effects, profiling panel, calcein-AM fluorescence, 48 h, basal (AID 1162). Also: test concentration not given here. The following applies: higher = more signal.

This passage reports composite z-score and z-score results from PubChem BioAssay.

SMILES strings stand for the structures. Active and inactive are the calls of the source.

For `CO[C@H]1O[C@H](CO)[C@@H](OC(=O)Nc2ccccc2)[C@H](OC(=O)Nc2ccccc2-c2ccccc2)[C@H]1OC(=O)Nc1ccccc1-c1ccccc1`, the composite z-score was 0.289 in assay [1]; 0.787 in [5]; -0.0506 in assay [6]; 0.56 in assay [7]; 0.679 in [8]; 0.877 in assay [9]. This compound also came in with a composite z-score in assay [11] of 0.302. Besides, the z-score in assay [2] is -5.87 (inactive); in assay [3], 1.56 (inactive); in assay [4] it was 0.028 (inactive); in [10], 0.663 (inactive); in [12] it was 3.27 (inactive); in [13], -0.843 (inactive). The z-score was -1.21 (inactive) in assay [14]; -1.81 (inactive) in [15]; 0.668 in assay [16]; -6.45 (inactive) in assay [17]; -0.665 (inactive) in [18]; -1.43 in assay [19]. In assay [20], the z-score is -4.11.

For `COCCOC(=O)N1C(=O)[C@@]2(c3ccccc31)[C@H](C(=O)Nc1nc3ccccc3s1)[C@H]1C(=O)O[C@H](c3ccccc3)[C@H](c3ccccc3)N1[C@@H]2c1ccc(O)cc1`, the composite z-score in assay [1] is 0.418; in [5], 0.511; in [6], 0.263; in [7], 0.815; in assay [8] it was -0.06; in assay [9] it was 2.07. Further, the composite z-score in assay [11] was 0.577. In addition, the z-score was -3.59 (inactive) in assay [2]; -0.199 (inactive) in [3]; -0.395 (inactive) in assay [4]; 2.37 (inactive) in assay [10]; 10.9 (active) in assay [12]; 5 (inactive) in assay [13]. Moreover, the z-score in assay [14] was 1.67 (inactive); in assay [15] it was 2.06 (inactive); in assay [16] it was 1.92; in assay [17], -0.333 (inactive); in assay [18], -0.395 (inactive); in assay [19], 1.28. For the same compound, in assay [20], the z-score was 0.751.

Consider `Cc1ccc(S[C@]2(C(=O)NC3CC3)CC(=O)N(Cc3ccccc3C(F)(F)F)[C@@H]2c2ccc(CO)cc2I)cc1`, for which the composite z-score is 0.132 in [1]; -0.297 in [5]; -0.0523 in assay [6]; -0.0139 in assay [7]; 0.231 in assay [8]; 0.385 in assay [9]. Moreover, the composite z-score in assay [11] was 0.309. Moreover, the z-score in assay [2] is -2.54 (inactive); in [3], -0.114 (inactive); in assay [4], -0.479 (inactive); in assay [10], 2.31 (inactive); in [12], 5.75 (inactive); in assay [13] it was -0.15 (inactive). Besides, the z-score in assay [14] was 0.693 (inactive); in [15] it was -1.31 (inactive); in assay [16] it was 1.8; in assay [17], 1.42 (inactive); in assay [18], -2.36 (inactive); in [19] it was 1.21. For the same compound, in assay [20], the z-score was 0.243.

Regarding `CC(C)C[C@@H]1NC(=O)[C@@]23C(=O)N[C@@H](Cc4ccccc4)C2[C@H](C)[C@@]2(C)O[C@H]2C3/C=C/C/C=C\CNC(=O)[C@H](Cc2ccccc2)NC1=O` (stereo not given in full), the composite z-score in assay [1] is -0.108; in [5], -0.198; in [6], -0.082; in assay [7] it was 0.305; in assay [8] it was 0.384; in [9], 0.46. Further, the composite z-score in assay [11] was -0.147. Besides, the z-score is -4.13 (inactive) in [2]; 4.56 (inactive) in assay [3]; -2.06 (inactive) in [4]; 1.76 (inactive) in assay [10]; 1.53 (inactive) in assay [12]; -0.0735 (inactive) in assay [13]. The z-score in assay [14] is 0.966 (inactive); in [15], 0.256 (inactive); in [16], 0.497; in assay [17] it was -0.188 (inactive); in assay [18], 0.692 (inactive); in assay [19] it was -3.15. Moreover, in [20], the z-score is 0.823.

Consider `CCCNC(=O)[C@@H]1c2ccccc2C(=O)N(Cc2cc(C(F)(F)F)cc(C(F)(F)F)c2)[C@H]1c1ccc(CO)cc1`, for which the composite z-score was 0.311 in [1]; -0.555 in assay [5]; -0.157 in assay [6]; -0.0027 in assay [7]; 0.19 in assay [8]; 1 in assay [9]. In assay [11], this compound gave a composite z-score of 0.233. The z-score in assay [2] was -2.67 (inactive); in assay [3] it was 0.649 (inactive); in [4], -1.13 (inactive); in [10], 1.63 (inactive); in [12] it was 3.17 (inactive); in assay [13] it was 1.07 (inactive). The z-score in [14] is -0.631 (inactive); in assay [15], 0.77 (inactive); in [16], 0.488; in [17], 0.602 (inactive); in assay [18] it was -0.772 (inactive); in [19] it was 0.69. For the same compound, the z-score in [20] is 1.16.

With `COC(=O)C1=CC(CCCO)=CC(C2CC2)N(Cc2cc3c(cc2Br)OCO3)C=C1C(=O)OC` (stereo not given), the composite z-score was 0.135 in assay [1]; 1.22 in [5]; 0.143 in assay [6]; 0.777 in assay [7]; 1.61 in [8]; -0.593 in assay [9]. The composite z-score in assay [11] came out at 0.248. The z-score is -2.77 (inactive) in [2]; 0.389 (inactive) in assay [3]; -0.562 (inactive) in assay [4]; 1.55 (inactive) in assay [10]; 2.31 (inactive) in assay [12]; -1.2 (inactive) in assay [13]. The z-score in assay [14] is -0.183 (inactive); in assay [15], -0.951 (inactive); in [16] it was 0.771; in [17], 0.0713 (inactive); in assay [18], 1.24 (inactive); in assay [19] it was 1.91. Besides, the z-score in assay [20] is 0.589.

With `CO[C@H]1O[C@H](CO)[C@@H](OC(=O)Nc2ccccc2)[C@H](OC(=O)Nc2ccc3c(c2)OCO3)[C@H]1OC(=O)Nc1ccc2c(c1)OCO2`, the composite z-score in assay [1] is 0.229; in assay [5], 0.142; in [6] it was -0.018; in [7], 0.505; in assay [8], 0.781; in assay [9], 0.739. The same compound showed a composite z-score in assay [11] of 0.57. Also, the z-score in assay [2] was -3.58 (inactive); in assay [3], 0.754 (inactive); in assay [4], -2.46 (inactive); in [10], 2.12 (inactive); in assay [12] it was 4.45 (inactive); in [13], -0.359 (inactive). The z-score is 0.0835 (inactive) in assay [14]; -1.81 (inactive) in assay [15]; 1.21 in assay [16]; -3.84 (inactive) in assay [17]; -3.08 (inactive) in assay [18]; -2.05 in [19]. Moreover, the z-score in [20] was 0.275.

Turning to `CC(C)CCC[C@@H](C)[C@H]1CC[C@@]2(C)C3=C(CC[C@]12C)[C@@]1(C)CC[C@H](OC(=O)CCl)C(C)(C)C1CC3` (stereo not given in full), the composite z-score in [1] was 0.109; in [5], 0.0285; in assay [6] it was -0.251; in assay [7] it was 0.662; in [8], 0.358; in assay [9] it was 0.588. Also, the composite z-score in [11] is -0.194. For the same compound, the z-score was -0.186 (inactive) in [2]; 1.3 (inactive) in assay [3]; -0.731 (inactive) in assay [4]; 3.33 (inactive) in assay [10]; -0.0025 (inactive) in assay [12]; -0.116 (inactive) in assay [13]. Moreover, the z-score in [14] was -0.417 (inactive); in assay [15], 0.01 (inactive); in assay [16], 0.413; in [17], -0.776 (inactive); in assay [18], 0.446 (inactive); in [19], 0.517. For the same compound, the z-score in assay [20] was 1.98.
